Results taken from the supplement of paper PMC3334620.
Whole data set: some 33,000 sequences, median “E-score (-0.5 to 0.5)” near -0.035, cut for the highest 2% near 0.34. Many of the other results were omitted from the sample, so the highest values are more common in it than they were.

These sequences were tested against T1, Mot3 (UniProt P54785) (assay: PBM E-score (8-mer binding enrichment) (E-score (-0.5 to 0.5)); higher = stronger / more preferred TF binding). Settings: protein concentration: 200 nM; construct: GST-full length.
T1 sequence: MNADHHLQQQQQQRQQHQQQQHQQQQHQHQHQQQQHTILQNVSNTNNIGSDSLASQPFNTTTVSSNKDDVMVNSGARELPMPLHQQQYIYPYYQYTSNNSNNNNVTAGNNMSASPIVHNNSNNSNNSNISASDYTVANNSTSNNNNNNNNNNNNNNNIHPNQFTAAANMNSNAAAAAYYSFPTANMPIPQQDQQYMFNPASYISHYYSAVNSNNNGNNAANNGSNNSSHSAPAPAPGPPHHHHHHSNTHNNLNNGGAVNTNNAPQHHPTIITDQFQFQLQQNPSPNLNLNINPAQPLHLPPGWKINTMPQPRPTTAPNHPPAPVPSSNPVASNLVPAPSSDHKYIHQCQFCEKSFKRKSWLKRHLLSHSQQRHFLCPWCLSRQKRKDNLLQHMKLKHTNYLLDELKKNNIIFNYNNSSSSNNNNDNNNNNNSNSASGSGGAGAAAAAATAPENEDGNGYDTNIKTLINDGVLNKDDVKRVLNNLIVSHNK
Method: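 Universal 'all 10-mer' protein binding microarrays (Agilent AMADID 015681) probed with GST-tagged S. cerevisiae TFs (full-length or DBD) made by in vitro transcription/translation (PURExpress), about 100-200 nM. Bound TF was detected with fluorescent anti-GST. Each ungapped 8-mer (which stands for itself and its reverse complement) is scored by the PBM enrichment score (E-score), a modified Wilcoxon-Mann-Whitney statistic from -0.5 to +0.5, computed with the Universal PBM Analysis Suite. Scale: above 0.35 generally sequence-specific binding.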

Row | Sequence | PBM E-score
1 | ATCTGCCC | -0.0711
2 | CGGCATCC | -0.0227
3 | CAAAGGTA | 0.212
4 | AGGTCGAG | -0.141
5 | GGGCAAAC | 0.0101
6 | GTGTAACA | 0.343
7 | CACATGAA | 0.185
8 | AGGGATCC | -0.223
9 | AAACGTGA | 0.178
10 | GGGGGGAA | -0.375
11 | AATGCCTG | 0.352
12 | CTTAGGCA | 0.444
13 | CCCTCTCG | -0.33
14 | AGCGAGAG | -0.117
15 | AGTAGGCA | 0.481
16 | AGGAAATA | 0.368
17 | CCACAGGC | 0.194
18 | CAGAACCC | -0.0803
19 | ATTCCTAA | 0.105
20 | GATGCCAA | -0.148
21 | TACCCAAA | 0.11
22 | ATCAGGAT | -0.12
23 | TCATAACA | 0.255

Row | Sequence | PBM E-score
24 | TACTTTGA | 0.0853
25 | CAACAGTG | -0.0633
26 | AGAAAAAT | 0.133
27 | GGCCTGTA | 0.148
28 | CGACAGAA | -0.216
29 | ACGAACCT | -0.0403
30 | AAGCGACG | -0.15
31 | CACACGAA | 0.165
32 | AGGCACTG | 0.483
33 | GTAAGGGA | 0.145
34 | GCCATGCA | -0.135
35 | GGGCAAGA | 0.0525
36 | CCCAGGCA | 0.461
37 | CGGGGATC | -0.303
38 | AATAGGAA | 0.415
39 | GGTAGGCA | 0.473
40 | ACCCGACA | -0.0489
41 | CGTGTAAG | 0.38
42 | CGACAGGA | 0.0979
43 | ACAGGTAT | 0.194
44 | ATCTACAA | 0.205
45 | GAAAGGCC | -0.0302
46 | ACATGTCA | 0.319

Row | Sequence | PBM E-score
47 | AGCGTGCG | -0.185
48 | AGTGCCTA | 0.484
49 | CAAGTAGG | 0.105
50 | ACCTTCCT | 0.0149
51 | CGTGTTGA | 0.395
52 | GCGGTTCC | 0.0435
53 | GCCTGTAA | 0.391
54 | AACGTGCA | 0.136
55 | CAGATACG | -0.243
56 | CCAGGCCA | -0.29
57 | AGTGTAGA | 0.151
58 | CTTTGAAC | -0.158
59 | ACCTCTCC | -0.144
60 | CGGCACCA | -0.159
61 | AGGGAACC | 0.00909
62 | CGGCATCA | -0.0726
63 | ACCCGTGC | -0.0819
64 | GAGGCAAA | 0.328
65 | GAGTCGAA | -0.0456
66 | AAGGTCCC | -0.184
67 | ACCAGTAA | 0.016
68 | GGTCTAAA | -0.127
69 | CCACAACA | -0.0484

Row | Sequence | PBM E-score
70 | ACCTAAGC | 0.0128
71 | GGATGCGA | -0.246
72 | AACAACAC | 0.349
73 | TCTACTAA | 0.0381
74 | GTTTACAA | 0.336
75 | GACGATCC | -0.0936
76 | CACGTTGC | 0.158
77 | CCAAGAGA | -0.0138
78 | GGAGCGCA | -0.281
79 | ATCAGGAA | 0.343
80 | TTACAGAA | 0.106
81 | CGTTAAAA | 0.151
82 | GTAGGAAC | 0.457
83 | CCATCTGC | -0.272
84 | ATACCTGA | 0.0776
85 | TCTCAGAA | -0.0878
86 | AGGGTCCG | -0.269
87 | CCAACCAC | 0.083
88 | AGAACTAT | -0.0425
89 | CTATTACA | 0.378
90 | CCATGTTA | 0.339
91 | CTCGATAC | 0.24
92 | TAAATGTA | 0.346

Row | Sequence | PBM E-score
93 | TACAGGAA | 0.43
94 | ATCAGGCA | 0.481
95 | CGCTCCAC | -0.234
96 | ATGTGTAG | 0.303
97 | ATTGCCTG | 0.482
98 | CCTACCTA | 0.156
99 | AGGGCAAG | 0.13
100 | ACACACGG | 0.182
101 | CAAGTCGG | -0.254
102 | AAGTAGGG | -0.08
103 | AGGCAACG | 0.485
104 | GGAAGGCC | -0.214
105 | AGTGCGAT | -0.00843
106 | CTGCAGCA | -0.0262
107 | AATTACCA | 0.174
108 | TAGGAACA | 0.416
109 | CAACACGC | 0.322
110 | CGCACCTA | -0.125
111 | TCTATTCA | 0.165
112 | CATGTAGA | 0.39
113 | AGGAACCC | 0.444
114 | AAACCGAA | -0.0393
